Source: PubChem BioAssay (NCI)
The panel holds about 79,000 compounds, 15% with a hit somewhere; the sample as a whole holds those more often. Calls of active or inactive are those of the source. Cut-off read from the data, not from the text of the source: active = growth inhibition above about 70%; inactive = the rest.

Columns and labels:
[1] = NCI Yeast Anticancer Drug Screen. Data for the rad52 strain (AID 147);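 note: 0% = growth of vehicle-treated control cultures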; settings: S. cerevisiae rad52 mutant growth inhibition, hits give high values
Procedure, shortened: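 Compounds are applied to a genetically defined yeast strain lacking normal DNA damage repair, and inhibition of growth is expressed relative to cultures given vehicle only.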

[2] = NCI Yeast Anticancer Drug Screen. Data for the wt1 strain (AID 149);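 note: 0% = growth of vehicle-treated wt1 cultures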; settings: S. cerevisiae wt1 strain (SPY 50644) growth inhibition, hits give high values
Procedure, shortened: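 Each compound is tested on wt1 yeast and the loss of growth versus vehicle gives the inhibition value.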

[3] = NCI Yeast Anticancer Drug Screen. Data for the rad50EPP+ strain (AID 151);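 note: 0% = growth of vehicle-treated control cultures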; settings: S. cerevisiae rad50 mutant strain, hits give high values
Procedure, shortened: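 Compounds were applied to the rad50EPP+ yeast strain, which bears a defined DNA repair alteration, and growth inhibition was determined relative to vehicle-treated cultures.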

[4] = NCI Yeast Anticancer Drug Screen. Data for the mgt1 strain (AID 153); settings: S. cerevisiae mgt1 mutant growth inhibition, hits give high values
Procedure, shortened: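 Strain: mgt1 yeast, one of a set carrying defined DNA damage repair or cell cycle control alterations. Compound-treated growth compared with vehicle.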

[5] = NCI Yeast Anticancer Drug Screen. Data for the rad50 strain (AID 155);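 note: 0% = growth of vehicle-only cultures of the same strain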; settings: S. cerevisiae rad50 strain growth inhibition, hits give high values
Procedure, shortened: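 Vehicle-treated cultures provide the reference for the growth inhibition reported for compound-exposed, repair-deficient yeast.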

[6] = NCI Yeast Anticancer Drug Screen. Data for the mec2-1 strain (AID 157); settings: S. cerevisiae mec2-1 strain, hits give high values
Procedure, shortened: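 Strain: mec2-1 (DNA repair/cell cycle alteration). Compound exposure, then growth measured; inhibition expressed relative to vehicle.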

[7] = NCI Yeast Anticancer Drug Screen. Data for the rad14 strain (AID 159);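 note: 0% = growth of vehicle-treated control cultures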; settings: S. cerevisiae rad14 strain growth inhibition, hits give high values
Procedure, shortened: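 Inhibition of growth is reported for a repair-deficient yeast mutant following compound treatment, calculated relative to cultures that received vehicle.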

[8] = NCI Yeast Anticancer Drug Screen. Data for the sgs1 mgt1 strain (AID 161);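 note: 0% = growth of cultures given vehicle only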; settings: S. cerevisiae sgs1 mgt1 strain, hits give high values
Procedure, shortened: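 Test agents were incubated with a DNA-repair-mutant yeast strain. Growth was then read and compared against vehicle-treated controls.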

[9] = NCI Yeast Anticancer Drug Screen. Data for the CLN2oe strain (AID 163);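 note: 0% = growth of vehicle-only control cultures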; settings: S. cerevisiae CLN2oe strain, hits give high values
Procedure, shortened: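 Growth of a genetically modified yeast strain is measured after compound exposure and compared with cultures given vehicle alone.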

[10] = NCI Yeast Anticancer Drug Screen. Data for the cln2 rad14 strain (AID 165);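 note: 0% = growth equal to vehicle treated cultures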; settings: S. cerevisiae cln2 rad14 strain, hits give high values
Procedure, shortened: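 Compounds are applied to the cln2 rad14 yeast strain, and growth is then compared with that of vehicle-treated cultures to give inhibition.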

[11] = NCI Yeast Anticancer Drug Screen. Data for the bub3 strain (AID 167); settings: S. cerevisiae bub3 mutant strain, hits give high values
Procedure, shortened: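 Mutant yeast screening strain plus compound; vehicle-treated cultures serve as the 0% inhibition reference.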

[12] = NCI Yeast Anticancer Drug Screen. Data for the mlh1 strain (AID 171);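 note: 0% = growth of vehicle-treated control cultures of the same strain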; settings: S. cerevisiae mlh1 strain growth inhibition, hits give high values
Procedure, shortened: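 Growth of the mutant yeast strain after compound exposure, expressed as inhibition relative to vehicle-only controls.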

[13] = NCI Yeast Anticancer Drug Screen. Data for the sgs1 strain (AID 173);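 note: 0% = growth of vehicle-only control cultures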; settings: S. cerevisiae sgs1 mutant, hits give high values
Procedure, shortened: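 Growth of a yeast strain bearing a defined genetic alteration is measured after compound treatment. Inhibition is expressed relative to vehicle-only controls.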

[14] = NCI Yeast Anticancer Drug Screen. Data for the mlh1 rad18 strain (AID 175); settings: S. cerevisiae mlh1 rad18 strain growth inhibition, hits give high values
Procedure, shortened: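 Read-out is yeast growth inhibition, calculated against vehicle-only controls. The compound was applied to a strain engineered with DNA damage repair alterations.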

[15] = NCI Yeast Anticancer Drug Screen. Data for the rad18 strain (AID 177); settings: S. cerevisiae rad18 mutant growth inhibition, hits give high values
Procedure, shortened: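 Growth of the mutant yeast strain after compound exposure, normalised to vehicle-only cultures.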

[16] = NCI Yeast Anticancer Drug Screen. Data for the wt2 strain (AID 169); settings: S. cerevisiae wt2 strain growth inhibition, hits give high values
Procedure, shortened: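 This strain belongs to a panel of yeast strains with defined genetic alterations in DNA damage repair or cell cycle control. Compounds are applied, and growth inhibition is measured against vehicle-treated cultures.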

[17] = at 5.0 µM (retest, dose inferred, filed as 0.5)
[18] = at 50.0 µM (retest, dose inferred, filed as 5.0)

Measured: growth inhibition

NCCCSc1ccccc1
inactive: [1]; at 1.2 µM -2% | [1]; at 3.7 µM -2% | [1]; at 11.0 µM -4% | [1]; at 33.0 µM -4% | [1]; at 100.0 µM -2% | [2]; at 1.2 µM -2% | [2]; at 3.7 µM -4% | [2]; at 11.0 µM -2% | [2]; at 33.0 µM -3% | [2]; at 100.0 µM -3% | [3]; at 1.2 µM -3% | [3]; at 3.7 µM -1% | [3]; at 11.0 µM -4% | [3]; at 33.0 µM -8% | [3]; at 100.0 µM -6% | [4]; at 1.2 µM -3% | [4]; at 3.7 µM -4% | [4]; at 11.0 µM -4% | [4]; at 33.0 µM 13% | [4]; at 100.0 µM -1% | [5]; at 1.2 µM -3% | [5]; at 3.7 µM -2% | [5]; [17] 2% | [5]; at 11.0 µM -2% | [5]; at 33.0 µM -3% | [5]; [18] -19% | [5]; at 50.0 µM -25.2% | [5]; at 100.0 µM -2% | [6]; at 1.2 µM -1% | [6]; at 3.7 µM 0% | [6]; [17] -8% | [6]; at 11.0 µM 1% | [6]; at 33.0 µM 0% | [6]; [18] -30% | [6]; at 50.0 µM 14.7% | [6]; at 100.0 µM 0% | [7]; at 1.2 µM -2% | [7]; at 3.7 µM -1% | [7]; at 11.0 µM -1% | [7]; at 33.0 µM -1% | [7]; at 100.0 µM -1% | [8]; [17] -11% | [8]; [18] -6% | [8]; at 50.0 µM -1.9% | [9]; at 1.2 µM -4% | [9]; at 3.7 µM -3% | [9]; at 11.0 µM 0% | [9]; at 33.0 µM -4% | [9]; at 100.0 µM -5% | [10]; [17] -3% | [10]; [18] 37% | [10]; at 50.0 µM 34.4% | [11]; at 1.2 µM -2% | [11]; at 3.7 µM -3% | [11]; [17] 8% | [11]; at 11.0 µM -1% | [11]; at 33.0 µM -1% | [11]; at 50.0 µM -0.3% | [11]; at 100.0 µM -4% | [12]; at 1.2 µM -2% | [12]; at 3.7 µM -4% | [12]; at 11.0 µM -2% | [12]; at 33.0 µM -4% | [12]; at 100.0 µM -2% | [13]; at 1.2 µM 0% | [13]; at 3.7 µM 1% | [13]; at 11.0 µM 2% | [13]; at 33.0 µM 0% | [13]; at 100.0 µM 1% | [14]; [17] -21% | [14]; [18] -15% | [14]; at 50.0 µM -4.65% | [15]; at 1.2 µM -1% | [15]; at 3.7 µM -1% | [15]; at 11.0 µM -8% | [15]; at 33.0 µM 1% | [15]; at 100.0 µM -1%
active: [11]; [18] 78%

CCOc1ccc2nc3ccccc3c(N)c2c1
active: [1]; at 33.0 µM 91% | [1]; at 100.0 µM 97% | [2]; at 33.0 µM 83% | [2]; at 100.0 µM 94% | [3]; at 100.0 µM 90% | [4]; at 33.0 µM 83% | [4]; at 100.0 µM 94% | [5]; at 33.0 µM 89% | [5]; [18] 81% | [5]; at 50.0 µM 91.2% | [5]; at 100.0 µM 97% | [6]; at 33.0 µM 80% | [6]; [18] 82% | [6]; at 50.0 µM 83.7% | [6]; at 100.0 µM 97% | [7]; at 33.0 µM 87% | [7]; at 100.0 µM 92% | [8]; [18] 86% | [8]; at 50.0 µM 81.2% | [9]; at 100.0 µM 92% | [10]; [18] 84% | [10]; at 50.0 µM 86.2% | [16]; at 33.0 µM 89% | [16]; at 100.0 µM 98% | [12]; at 33.0 µM 90% | [12]; at 100.0 µM 98% | [13]; at 33.0 µM 88% | [13]; at 100.0 µM 97% | [14]; [18] 82% | [14]; at 50.0 µM 89.5% | [15]; at 33.0 µM 83% | [15]; at 100.0 µM 97%
inactive: [1]; at 1.2 µM 13% | [1]; at 3.7 µM 22% | [1]; at 11.0 µM 60% | [2]; at 1.2 µM 7% | [2]; at 3.7 µM 13% | [2]; at 11.0 µM 37% | [3]; at 1.2 µM 2% | [3]; at 3.7 µM 4% | [3]; at 11.0 µM 21% | [3]; at 33.0 µM 59% | [4]; at 1.2 µM 0% | [4]; at 3.7 µM 9% | [4]; at 11.0 µM 35% | [5]; at 1.2 µM 7% | [5]; at 3.7 µM 21% | [5]; [17] 0% | [5]; at 11.0 µM 50% | [6]; at 1.2 µM 5% | [6]; at 3.7 µM 4% | [6]; [17] 21% | [6]; at 11.0 µM 19% | [7]; at 1.2 µM 4% | [7]; at 3.7 µM 23% | [7]; at 11.0 µM 50% | [8]; [17] 32% | [9]; at 1.2 µM 7% | [9]; at 3.7 µM 16% | [9]; at 11.0 µM 33% | [9]; at 33.0 µM 68% | [10]; [17] 46% | [16]; at 1.2 µM 7% | [16]; at 3.7 µM 18% | [16]; at 11.0 µM 49% | [12]; at 1.2 µM 7% | [12]; at 3.7 µM 8% | [12]; at 11.0 µM 47% | [13]; at 1.2 µM 10% | [13]; at 3.7 µM 24% | [13]; at 11.0 µM 51% | [14]; [17] 10% | [15]; at 1.2 µM 4% | [15]; at 3.7 µM 8% | [15]; at 11.0 µM 30%

Cc1cccc(C)c1NC(=O)C(C#N)C1=C(Cl)C(=O)c2ccccc2C1=O (stereo not drawn)
active: [1]; at 11.0 µM 93% | [1]; at 33.0 µM 95% | [1]; at 100.0 µM 94% | [2]; at 11.0 µM 94% | [2]; at 33.0 µM 98% | [2]; at 100.0 µM 97% | [3]; at 11.0 µM 98% | [3]; at 33.0 µM 98% | [3]; at 100.0 µM 96% | [4]; at 3.7 µM 78% | [4]; at 11.0 µM 98% | [4]; at 33.0 µM 98% | [4]; at 100.0 µM 98% | [5]; [17] 95% | [5]; at 11.0 µM 97% | [5]; at 33.0 µM 97% | [5]; [18] 96% | [5]; at 50.0 µM 91.2% | [5]; at 100.0 µM 96% | [6]; [17] 99% | [6]; at 11.0 µM 98% | [6]; at 33.0 µM 98% | [6]; [18] 99% | [6]; at 50.0 µM 93.1% | [6]; at 100.0 µM 98% | [7]; at 3.7 µM 88% | [7]; at 11.0 µM 98% | [7]; at 33.0 µM 98% | [7]; at 100.0 µM 97% | [8]; [17] 99% | [8]; [18] 99% | [8]; at 50.0 µM 93.7% | [9]; at 11.0 µM 77% | [9]; at 33.0 µM 97% | [9]; at 100.0 µM 96% | [10]; [18] 98% | [10]; at 50.0 µM 92.8% | [11]; at 3.7 µM 70% | [11]; [17] 99% | [11]; at 11.0 µM 97% | [11]; at 33.0 µM 97% | [11]; [18] 98% | [11]; at 50.0 µM 92.2% | [11]; at 100.0 µM 95%
inactive: [1]; at 1.2 µM -43% | [1]; at 3.7 µM 46% | [2]; at 1.2 µM -24% | [2]; at 3.7 µM 24% | [3]; at 1.2 µM 14% | [3]; at 3.7 µM 67% | [4]; at 1.2 µM -4% | [5]; at 1.2 µM -11% | [5]; at 3.7 µM 23% | [6]; at 1.2 µM -7% | [6]; at 3.7 µM 62% | [7]; at 1.2 µM -2% | [9]; at 1.2 µM 3% | [9]; at 3.7 µM 16% | [10]; [17] 65% | [11]; at 1.2 µM 6%
